Assay results: the supplement of paper PMC10849652
About 7,900 targets were measured; listed, in parts, are those with a hit and a random draw of the rest. About 0.6% of all pairs of compound and target were hits. A number with no mark means an inactive call.

Key:
Test in all cases: log2 fold change, soluble protein after heating vs DMSO (PISA); higher = thermal stabilisation; K562 cells, 10 uM, 30 min; active = over 0.2 and 3.5 SD of the protein, either way, in both replicates (recomputed)
volasertib = compound: CC[C@@H]1C(=O)N(C)c2cnc(Nc3ccc(C(=O)N[C@H]4CC[C@H](N5CCN(CC6CC6)CC5)CC4)cc3OC)nc2N1C(C)C [volasertib]
Summary of the method: (§1)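 Soluble protein was quantified by TMTpro 16plex LC-MS/MS after channel sums were equalised. It was obtained as the supernatant after 21,000xg for 90 min from pooled aliquots of K562 cells (2×10^6 cells/mL, 10 μM compound, 30 min) heated for 3 min across 48°C-58°C and extracted in PBS with 0.5% NP-40 at 4°C. Thermal stability values are relative to control samples and come from duplicates. They are given as log2 fold changes.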

[1] = compound: CC[C@H](C)N1C=C(C2=C(C=C(C=C21)C3=CN=C(C=C3)N4CCNCC4)C(=O)NCC5=C(C=C(NC5=O)C)C)C
Summary of the method: as §1

[2] = compound: CCn1c(C(=O)N(C2CC2)C2CC2)cc2c3c(ncn3C)c(Nc3cc(C)n(C)n3)nc21
Summary of the method: as §1

[3] = compound: CCn1cc(-c2ccnc3[nH]c(-c4cccc(CN(C)C)c4)cc23)c(-c2ccc(NC(=O)N(C)C)cc2)n1
Summary of the method: as §1

[4] = compound: CN(C)CC(=O)Nc1ccc2[nH]c(=O)c3ccccc3c2c1
Summary of the method: as §1

rosiglitazone = compound: CN(CCOC1=CC=C(C=C1)C[C@H]2C(=O)NC(=O)S2)C3=CC=CC=N3 (racemic) [rosiglitazone]
Summary of the method: as §1

[5] = compound: CN1CCC(CNc2ccc3ncc(-c4cccc(OC(F)(F)F)c4)n3n2)CC1
Summary of the method: as §1

alvocidib = compound: CN1CC[C@H](c2c(O)cc(O)c3c(=O)cc(-c4ccccc4Cl)oc23)[C@H](O)C1 [alvocidib]
Summary of the method: as §1

Tubastatin A = compound: CN1CCc2c(c3ccccc3n2Cc2ccc(C(=O)NO)cc2)C1 [Tubastatin A]
Summary of the method: as §1

[6] = compound: CNC(=O)C1=CC=CC=C1NC2=NC(=NC=C2Cl)NC3=C(C=C(C=C3)N4CCOCC4)OC
Summary of the method: as §1

defactinib = compound: CNC(=O)c1ccc(Nc2ncc(C(F)(F)F)c(NCc3nccnc3N(C)S(C)(=O)=O)n2)cc1 [defactinib]
Summary of the method: as §1

[7] = compound: COC(=O)[C@H](CCSC)NC(=O)C1=C(C=C(C=C1)NC[C@H](CS)N)C2=CC=CC=C2
Summary of the method: as §1

sotrastaurin = compound: CN1CCN(c2nc(C3=C(c4c[nH]c5ccccc45)C(=O)NC3=O)c3ccccc3n2)CC1 [sotrastaurin]
Summary of the method: as §1

epoxomicin = compound: CC[C@H](C)[C@@H](C(=O)N[C@@H]([C@@H](C)O)C(=O)N[C@@H](CC(C)C)C(=O)[C@]1(CO1)C)NC(=O)[C@H]([C@@H](C)CC)N(C)C(=O)C [epoxomicin]
Summary of the method: as §1

[8] = compound: CN1C2=C(C3=C1C(=O)N(N=C3)CC4=CC(=CC=C4)N)SC(=C2)S(=O)C
Summary of the method: as §1

saracatinib = compound: CN1CCN(CCOc2cc(OC3CCOCC3)c3c(Nc4c(Cl)ccc5c4OCO5)ncnc3c2)CC1 [saracatinib]
Summary of the method: as §1

[9] = compound: CNc1nc(-c2ccc3c(N)n[nH]c3c2)cc(N2C[C@@H](C(=O)NC3CCCCC3)CC[C@H]2C)n1
Summary of the method: as §1

[10] = compound: CC[C@@H]1C(=O)N(C)c2cnc(Nc3ccc(C(=O)NC4CCN(C)CC4)cc3OC)nc2N1C1CCCC1
Summary of the method: as §1

rucaparib = compound: CNCc1ccc(-c2[nH]c3cc(F)cc4c3c2CCNC4=O)cc1 [rucaparib]
Summary of the method: as §1

encorafenib = compound: COC(=O)N[C@@H](C)CNc1nccc(-c2cn(C(C)C)nc2-c2cc(Cl)cc(NS(C)(=O)=O)c2F)n1 [encorafenib]
Summary of the method: as §1

Sequence of UniProt Q86TA1 (Q86TA1 whole entry, looked up): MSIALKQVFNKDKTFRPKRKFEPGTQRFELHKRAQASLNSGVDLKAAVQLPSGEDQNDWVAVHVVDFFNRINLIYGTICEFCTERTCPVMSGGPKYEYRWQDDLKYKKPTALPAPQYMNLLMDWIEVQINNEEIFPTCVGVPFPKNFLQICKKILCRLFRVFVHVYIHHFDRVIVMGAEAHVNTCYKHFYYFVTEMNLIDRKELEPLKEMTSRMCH
Sequence of UniProt Q6N063 (Q6N063 whole entry, looked up): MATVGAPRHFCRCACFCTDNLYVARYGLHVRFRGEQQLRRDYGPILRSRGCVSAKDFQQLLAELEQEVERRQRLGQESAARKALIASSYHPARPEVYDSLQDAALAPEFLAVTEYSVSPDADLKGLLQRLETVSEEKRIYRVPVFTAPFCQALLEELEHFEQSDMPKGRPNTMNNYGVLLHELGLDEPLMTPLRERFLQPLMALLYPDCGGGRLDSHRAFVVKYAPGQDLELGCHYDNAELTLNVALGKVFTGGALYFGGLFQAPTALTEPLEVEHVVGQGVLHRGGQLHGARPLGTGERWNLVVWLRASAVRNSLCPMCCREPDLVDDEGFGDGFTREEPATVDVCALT
Sequence of UniProt Q96H55 (Q96H55 whole entry, looked up): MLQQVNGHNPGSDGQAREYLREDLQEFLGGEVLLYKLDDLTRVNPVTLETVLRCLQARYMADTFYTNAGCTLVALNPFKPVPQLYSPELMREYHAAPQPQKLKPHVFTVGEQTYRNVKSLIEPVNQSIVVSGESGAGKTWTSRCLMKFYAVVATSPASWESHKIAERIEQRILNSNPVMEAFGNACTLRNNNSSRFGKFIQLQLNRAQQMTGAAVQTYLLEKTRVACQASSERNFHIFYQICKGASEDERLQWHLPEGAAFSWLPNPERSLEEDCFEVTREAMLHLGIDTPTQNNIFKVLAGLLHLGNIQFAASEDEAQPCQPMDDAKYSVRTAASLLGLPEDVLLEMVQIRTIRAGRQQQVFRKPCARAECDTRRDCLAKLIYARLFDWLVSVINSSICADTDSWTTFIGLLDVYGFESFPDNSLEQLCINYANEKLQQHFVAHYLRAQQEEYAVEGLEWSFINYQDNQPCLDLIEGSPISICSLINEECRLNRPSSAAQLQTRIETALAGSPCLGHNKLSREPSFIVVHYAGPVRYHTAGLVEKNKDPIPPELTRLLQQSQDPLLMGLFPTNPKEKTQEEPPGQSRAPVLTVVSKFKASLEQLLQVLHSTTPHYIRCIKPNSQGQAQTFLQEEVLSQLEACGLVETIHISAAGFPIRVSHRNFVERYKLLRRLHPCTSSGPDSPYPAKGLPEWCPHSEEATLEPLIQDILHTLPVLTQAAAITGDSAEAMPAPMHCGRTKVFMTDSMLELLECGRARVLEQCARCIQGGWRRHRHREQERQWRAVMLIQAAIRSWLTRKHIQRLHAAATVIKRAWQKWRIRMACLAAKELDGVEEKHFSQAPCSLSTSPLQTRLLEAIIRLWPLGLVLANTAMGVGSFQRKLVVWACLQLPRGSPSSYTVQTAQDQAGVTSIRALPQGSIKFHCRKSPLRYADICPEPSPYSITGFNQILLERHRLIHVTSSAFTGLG
Sequence of UniProt Q9H6N6 (Q9H6N6 whole entry, looked up): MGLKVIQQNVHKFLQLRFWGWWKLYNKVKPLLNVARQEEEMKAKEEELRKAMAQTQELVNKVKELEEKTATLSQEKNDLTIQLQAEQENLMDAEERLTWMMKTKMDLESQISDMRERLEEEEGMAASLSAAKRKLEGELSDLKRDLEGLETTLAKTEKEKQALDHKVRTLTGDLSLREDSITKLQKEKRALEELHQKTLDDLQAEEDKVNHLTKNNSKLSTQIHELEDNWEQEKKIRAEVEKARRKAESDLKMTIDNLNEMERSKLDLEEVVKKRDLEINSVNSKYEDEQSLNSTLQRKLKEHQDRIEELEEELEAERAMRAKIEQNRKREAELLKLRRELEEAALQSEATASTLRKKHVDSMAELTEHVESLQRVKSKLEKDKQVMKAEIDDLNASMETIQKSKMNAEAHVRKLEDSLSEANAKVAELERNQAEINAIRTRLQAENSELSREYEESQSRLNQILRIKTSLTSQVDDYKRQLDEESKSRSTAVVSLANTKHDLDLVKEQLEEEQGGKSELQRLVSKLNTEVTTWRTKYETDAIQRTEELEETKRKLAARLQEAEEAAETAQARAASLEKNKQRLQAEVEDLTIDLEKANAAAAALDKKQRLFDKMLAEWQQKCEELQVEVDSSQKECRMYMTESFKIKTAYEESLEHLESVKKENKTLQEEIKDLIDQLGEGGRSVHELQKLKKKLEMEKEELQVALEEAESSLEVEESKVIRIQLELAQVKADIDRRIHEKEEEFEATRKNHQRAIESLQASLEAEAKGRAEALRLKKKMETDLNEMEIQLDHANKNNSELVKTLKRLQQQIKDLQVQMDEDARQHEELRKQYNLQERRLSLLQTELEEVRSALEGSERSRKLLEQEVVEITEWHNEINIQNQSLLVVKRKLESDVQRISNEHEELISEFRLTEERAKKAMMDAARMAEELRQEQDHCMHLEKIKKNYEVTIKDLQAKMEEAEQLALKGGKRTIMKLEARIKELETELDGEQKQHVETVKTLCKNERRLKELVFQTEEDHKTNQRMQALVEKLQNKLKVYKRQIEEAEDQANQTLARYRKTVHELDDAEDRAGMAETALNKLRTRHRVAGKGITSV
Sequence of UniProt Q9Y6R0 (Q9Y6R0 whole entry, looked up): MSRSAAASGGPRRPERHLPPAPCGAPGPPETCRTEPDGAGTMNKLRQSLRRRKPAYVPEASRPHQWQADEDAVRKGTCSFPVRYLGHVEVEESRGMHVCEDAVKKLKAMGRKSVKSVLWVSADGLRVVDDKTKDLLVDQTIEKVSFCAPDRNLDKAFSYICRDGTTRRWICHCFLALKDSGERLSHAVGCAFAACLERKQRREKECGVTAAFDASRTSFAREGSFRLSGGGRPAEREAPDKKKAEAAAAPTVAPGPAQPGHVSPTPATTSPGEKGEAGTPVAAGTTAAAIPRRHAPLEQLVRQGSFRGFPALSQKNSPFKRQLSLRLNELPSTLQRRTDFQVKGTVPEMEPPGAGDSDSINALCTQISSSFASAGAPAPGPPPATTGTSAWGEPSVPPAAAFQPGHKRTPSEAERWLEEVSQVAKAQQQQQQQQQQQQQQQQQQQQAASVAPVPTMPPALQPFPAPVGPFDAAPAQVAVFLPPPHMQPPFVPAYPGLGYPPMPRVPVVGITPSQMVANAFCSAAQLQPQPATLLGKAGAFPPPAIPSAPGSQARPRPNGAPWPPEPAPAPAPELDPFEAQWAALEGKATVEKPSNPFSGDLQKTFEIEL
Sequence of UniProt P03891 (P03891 whole entry, looked up): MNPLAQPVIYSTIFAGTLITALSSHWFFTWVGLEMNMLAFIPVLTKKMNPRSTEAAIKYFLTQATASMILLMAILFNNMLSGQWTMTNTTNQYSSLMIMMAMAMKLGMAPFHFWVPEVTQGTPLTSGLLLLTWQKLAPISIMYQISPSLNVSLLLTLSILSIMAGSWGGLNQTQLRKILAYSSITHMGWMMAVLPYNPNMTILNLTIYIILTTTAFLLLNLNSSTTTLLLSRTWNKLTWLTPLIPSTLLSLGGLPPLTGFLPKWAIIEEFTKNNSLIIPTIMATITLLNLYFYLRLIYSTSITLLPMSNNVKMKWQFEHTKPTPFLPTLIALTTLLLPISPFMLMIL
Sequence of UniProt Q70IA6 (Q70IA6 whole entry, looked up): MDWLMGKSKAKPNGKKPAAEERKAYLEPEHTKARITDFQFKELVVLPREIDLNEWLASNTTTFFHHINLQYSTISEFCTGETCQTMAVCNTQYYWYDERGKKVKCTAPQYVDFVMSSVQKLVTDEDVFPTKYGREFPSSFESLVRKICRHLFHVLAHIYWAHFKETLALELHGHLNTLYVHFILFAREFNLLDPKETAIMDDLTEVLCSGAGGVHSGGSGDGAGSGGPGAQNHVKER
Sequence of UniProt Q9UI43 (Q9UI43 whole entry, looked up): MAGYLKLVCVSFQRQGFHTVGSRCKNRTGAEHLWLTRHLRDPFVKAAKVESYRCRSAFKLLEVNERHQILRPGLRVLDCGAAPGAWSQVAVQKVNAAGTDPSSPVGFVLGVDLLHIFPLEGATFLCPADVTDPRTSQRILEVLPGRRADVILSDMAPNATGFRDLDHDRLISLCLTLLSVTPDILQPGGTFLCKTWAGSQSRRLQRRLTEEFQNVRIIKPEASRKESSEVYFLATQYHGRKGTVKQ
Sequence of UniProt Q9UBD5 (Q9UBD5 whole entry, looked up): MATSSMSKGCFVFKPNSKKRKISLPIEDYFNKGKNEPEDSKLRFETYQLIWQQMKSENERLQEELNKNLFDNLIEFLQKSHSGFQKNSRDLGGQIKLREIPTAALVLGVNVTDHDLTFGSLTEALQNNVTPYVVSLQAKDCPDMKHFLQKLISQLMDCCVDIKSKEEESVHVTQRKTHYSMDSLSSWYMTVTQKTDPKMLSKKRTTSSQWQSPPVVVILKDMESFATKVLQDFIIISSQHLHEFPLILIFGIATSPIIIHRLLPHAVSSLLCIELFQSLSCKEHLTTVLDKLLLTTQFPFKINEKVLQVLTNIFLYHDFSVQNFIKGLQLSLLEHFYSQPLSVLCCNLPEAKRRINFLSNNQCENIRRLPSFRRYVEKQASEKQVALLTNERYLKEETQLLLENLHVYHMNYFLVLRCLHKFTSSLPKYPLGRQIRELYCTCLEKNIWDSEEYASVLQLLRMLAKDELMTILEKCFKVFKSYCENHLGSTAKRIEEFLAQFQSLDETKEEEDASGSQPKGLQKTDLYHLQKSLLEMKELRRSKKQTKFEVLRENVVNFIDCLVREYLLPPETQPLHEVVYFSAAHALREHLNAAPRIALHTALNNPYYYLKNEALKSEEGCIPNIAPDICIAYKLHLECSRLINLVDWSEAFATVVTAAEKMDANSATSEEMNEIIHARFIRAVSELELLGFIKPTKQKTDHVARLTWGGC
Sequence of UniProt Q92686 (Q92686 whole entry, looked up): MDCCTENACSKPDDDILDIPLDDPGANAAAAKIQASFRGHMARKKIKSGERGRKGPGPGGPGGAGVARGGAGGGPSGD

Target | log2 fold change (volasertib) | log2 fold change [1] | log2 fold change [2] | log2 fold change [3] | log2 fold change [4] | log2 fold change (rosiglitazone) | log2 fold change [5] | log2 fold change (alvocidib) | log2 fold change (Tubastatin A) | log2 fold change [6] | log2 fold change (defactinib) | log2 fold change [7] | log2 fold change (sotrastaurin) | log2 fold change (epoxomicin) | log2 fold change [8] | log2 fold change (saracatinib) | log2 fold change [9] | log2 fold change [10] | log2 fold change (rucaparib) | log2 fold change (encorafenib)
MOB3B (UniProt Q86TA1) | -0.633 (active) | -0.045 | 0.149 | -0.016 | 0.034 | 0.202 | -0.159 | -0.428 | -0.03 | -0.324 | -0.252 | 0.078 |  |  |  |  |  |  |  | 
MYH16 (UniProt Q9H6N6) | 0.077 | 0.156 | 0.029 | -0.067 | 0.011 | 0.065 | 0.26 | 0.138 | -0.069 | -0.075 | 0.013 | -0.171 | -0.224 |  |  |  |  |  |  | 
MLH1 (UniProt P40692) | -0.385 |  |  | 0.073 |  | 0.264 | 0.112 | -0.235 | 0.158 |  |  |  |  | 0.11 | 0.268 | -0.103 | -0.168 |  |  | 
NRGN (UniProt Q92686) | 0.052 | -0.088 | 0.021 | 0.14 |  | 0.127 | -0.547 |  |  | 0.01 |  |  |  | 0.162 |  |  |  |  |  | 
MT-ND2 (UniProt P03891) | -0.021 | -0.113 | -0.007 | 0.106 | 0.195 | 0.04 | 0.033 | -0.321 | -0.044 | 0 | -0.008 | 0.085 |  |  | -0.13 | -0.183 | -0.295 |  |  | 
MTFR1L (UniProt Q9H019) | -0.586 (active) | 0.036 | -0.145 | -0.186 | 0.08 | -0.019 | -0.296 | -0.106 | 0.052 | -0.024 | -0.085 | -0.14 | -0.037 | 0.023 | 0.013 | 0.052 | -0.054 |  |  | 
PACRGL (UniProt Q8N7B6) |  |  |  |  |  |  |  |  |  |  |  |  | -0.075 |  |  |  |  |  |  | 
MYSM1 (UniProt Q5VVJ2) |  |  |  |  |  | 0.157 |  |  |  |  |  |  | -0.294 |  |  |  |  | -0.17 | 0.003 | 0.13
NUMBL (UniProt Q9Y6R0) | 0.019 | 0.073 | 0.023 | 0.007 | -0.023 | -0.051 | -0.259 | 0.07 |  | 0.144 | -0.101 | 0.098 | -0.412 (active) | -0.01 | 0.041 | -0.088 | -0.015 |  |  | 
OGFOD2 (UniProt Q6N063) |  | -0.019 | -0.033 | -0.372 (active) | 0.035 | -0.027 | -0.112 | -0.035 | -0.08 | 0.094 | -0.076 | 0.032 |  | 0.08 | 0.147 | 0.095 | 0.009 | -0.007 | -0.029 | 0.133
MRM2 (UniProt Q9UI43) | -0.083 | 0.008 | 0.065 |  | -0.122 |  |  | -0.364 | -0.07 | 0.033 | -0.24 | 0.101 |  |  | -0.042 | 0.173 | 0.004 |  |  | 
MXRA7 isoform 3 (UniProt P84157) | -0.01 |  |  |  |  |  |  |  |  |  |  |  |  |  |  |  |  |  |  | 
NELFCD (UniProt Q8IXH7) | -0.562 (active) | 0.244 | -0.044 | -0.113 | 0.298 | 0.015 | 0.226 | -0.378 |  | 0.024 | -0.228 | -0.085 |  | -0.052 | -0.05 | -0.114 | -0.002 |  |  | 
MYO19 (UniProt Q96H55) | 0.007 | 0.011 | -0.138 | -0.215 | -0.081 | 0.121 | 0.404 | 0.001 |  | -0.046 | 0.093 | 0.103 |  | 0.097 | 0.076 | -0.066 | 0.09 |  |  | 
NCOA5 (UniProt Q9HCD5) | 0.072 | -0.019 | 0.026 | 0.038 |  |  | 0.036 |  |  | -0.081 |  |  | 0.188 |  | 0.187 | 0.002 | -0.04 |  |  | 
NA, A0A2R8Y3M9 | -0.134 | 0.014 |  | -0.015 |  | 0.117 | 0.005 | 0.214 |  |  |  |  | 0.191 |  | 0.376 | 0.171 | -0.04 |  |  | 
NCK1 (UniProt P16333) | -0.306 | 0.109 | -0.312 |  | 0.044 | 0.223 |  | -0.005 | 0.126 | -0.071 | -0.125 | -0.122 | -0.521 (active) | -0.053 | 0.027 | -0.198 | 0.158 |  |  | 
MOB2 isoform 3 (UniProt Q70IA6) | -0.231 | 0.207 | -0.036 | -0.029 |  | -0.004 | -0.103 | -0.017 | -0.073 | -0.123 |  |  |  | -0.193 |  |  |  |  |  | 
ORC3 (UniProt Q9UBD5) |  |  |  |  |  |  |  |  |  |  |  |  |  |  |  |  |  | -0.167 | 0.061 | 0.032
